The source of these data is PubChem BioAssay (EPA / NIEHS).

Activity calls are given as the source filed them. Rule for the calls: active = hit-call score of the fitted dose curve at least 0.9, where 1 is the maximum; inactive = score below 0.9.

Read-out in the test: Tumor necrosis factor receptor 1 (TNFRSF1A), TNFRSF1A (gene 7132)
Put plainly: LTEA_HepaRG_TNFRSF1A: Life Technologies and Expression Analysis (LTEA) Assay for Tumor necrosis factor receptor 1 (TNFRSF1A) using HepaRG (AID 2283535). The conditions noted are these: mRNA level, 48 h; actives raise or lower the signal. On the procedure:
LTEA_HepaRG is a cell based, multiplexed-readout assay that uses HepaRG, a human liver cell line, with measurements taken at 48 hours after chemical dosing on a 96-well plate.LTEA_HepaRG_TNFRSF1A is one of 102 assay component(s) measured in the LTEA HepaRG cell culture assay. It is a marker of Cell proliferation, survival, death.Data from the assay component LTEA_HepaRG_TNFRSF1A was analyzed into 1 endpoint. This assay endpoint, LTEA_HepaRG_TNFRSF1A, was analyzed with bidirectional fitting relative to DMSO as the negative control and baseline of activity. Using a type of inducible reporter, measures of mRNA induction for gain or loss-of-signal activity can be used to understand regulation of transcription factor activity. To generalize the intended target to other relatable targets, this assay endpoint is annotated to the cytokine receptor intended target family, where the subfamily is TNF receptor.
A total of 1060 chemcials from the ToxCast library were tested in eight-point concentration-response experiments. Cell culture and cytotoxicity assays were conducted at Thermo Fisher Scientific's Custom Services facility (Madison, WI). A single lot of human HepaRG cells (Thermo Fisher Scientific, Frederick, MD) was used for the cell culture experiments. 96-well format collagen type I coated plates of human HepaRG cells were prepared using established methods. Briefly, cryopreserved HepaRG cells were thawed, plated at a density of approximately 100,000 cells/well in HepaRG Thaw, Plate, and General Purpose media (HPRG770, Thermo Fisher Scientific), and incubated for 48 hours. 0.5% DMSO was selected as vehicle control to balance the requisite need of DMSO in HepaRG cultures to maintain differentiation (for example, baseline metabolism, proportions of hepatocytes vs. cholangiocytes), while enabling further hepatic receptor pathway activation (for example, PXR and CAR) in response to chemical exposure. 48 hours after plating, the culture medium was replaced with HepaRG Serum-Free Incudtion Media. Cells were exposed to each test chemical in duplicate and maintained in CO2 incubators for another 48 hours. Chemical plates were thawed to room temperature and 200x concentrations of treatment groups were prepared. 8-point conentration-reponse curves were made with the highest exposure at 100 uM, followed by half-log dilutions, all in 0.5% DMSO. Each test plate contained variouse controls, induction positive controls (1mM phenobarbital), cytotoxicity positive controls ([…] aflatoxin B1), vehicle controls (0.5% DMSO), and total lysis controls (0.5% DMSO). Cell morphology images were taken using an Essen IncuCyte FLR automated microscope, with six 96-well plates imaged in about 24 minutes. Images were captured and exported and JPEG files. Spent culture media was transfered to black-well plates for the LDH assay, and remaining media was sorted at -80 C for later use. Cells were treated with RLT buffer and frozen until shipped for gene expression analysis. Total RNA was isolated from the cell suspension in 75 uL of Buffer RLT (Qiagen, Germantown, MD 20874) by Quintiles/Expression Analysis (Durham, NC) using a custom isolation procedure. Total RNA from each plate well was transferred to a preamplification plate. Fluidigm's 96.96 Dynamic ArrayTM (Fluidigm, Amsterdam, the Netherlands) technology was used for gene expression analyses by quantitative reverse transcription polymerase chain reaction (qRT-PCR, performed by Quintiles/Expression Analysis, Durham, NC)89. Standard TaqManTM Assays (Applied Biosystems/ThermoFisher Scientific, Foster City, CA) were used to assess the expression of 93 genes selected based on their selectivity and sensitivity to important hepatic receptors known to be modulated by environmental chemicals; importance in human hepatocyte functionality; and hepatotoxicity. […]
On to `O=C(c1ccccc1)c1ccccc1`, for which the molecule was called inactive.
As to `CCCCC(CC)C(=O)O` (stereo unspecified), the molecule was called inactive.
For the molecule `CN(C)CCOC(c1ccccc1)c1ccccc1`, the molecule was classed as inactive.
With `CN(Cc1cnc2nc(N)nc(N)c2n1)c1ccc(C(=O)N[C@@H](CCC(=O)O)C(=O)O)cc1`, the molecule was classed as inactive.
Turning to `O=C1NS(=O)(=O)c2ccccc21`, the molecule was called inactive.
Still for that read-out and setting: to `CCCCC=O` belongs “inactive”; to `CCCCCCCCCCCCCCC`, “inactive”.
`CS(=O)(=O)c1ccc([C@@H](CC2CCCC2)C(=O)Nc2cnccn2)cc1Cl`: the molecule was classed as inactive.
Still for that read-out and setting: to `CC(=O)Nc1ccc(O)cc1` belongs “inactive”; to `CCCCc1oc2ccccc2c1C(=O)c1cc(I)c(OCCN(CC)CC)c(I)c1`, “inactive”.
For `Cc1[nH]nc2c1N=C(c1ccccc1Cl)c1cc([N+](=O)[O-])ccc1N2`, the AC50 (commonly the concentration at which the activity in the assay is half-maximal) is 12.4 µM (active).
Regarding `N=C(N)c1ccc(OCCCCCOc2ccc(C(=N)N)cc2)cc1`, the AC50 is 30.5 µM (active).
Take `CCC(C)c1ccccc1O` (stereo unspecified): the molecule was classed as inactive.
Take `CCCCCCCCCCCCOS(=O)(=O)O`: the call was inactive.
On to `OCC(CO)(CBr)CBr`, for which the outcome was inactive.
As for `O=C(CCCN1CCC(O)(c2ccc(Cl)cc2)CC1)c1ccc(F)cc1`, the AC50 is 82.1 µM (active).
